Data taken from PubChem BioAssay (NCATS).
Inconclusive results are not listed. Active and inactive are the calls of the source. The call rests on the fitted dose curve; in most records, active means well fitted curve in the direction sought with a large enough effect; inconclusive means small, poorly fitted or top-dose-only effect, or another doubt; inactive means no such curve, though single readings can be large; an effect the other way counts as inactive or inconclusive.

Molecular target: Tumor susceptibility gene 101 protein (Homo sapiens) (UniProt Q99816)
Assay: qHTS Assay for Iinhibitors of HIV-1 Budding by Blocking the Interaction of PTAP/TSG101: Hit Validation (AID 651600); further: nearly all actives have a fitted effect of over 70% in size
Conditions: PTAP peptide/TSG101 UEV interaction, biochemical assay; series mostly up to 57.5 µM
Procedure, shortened: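 FITC-PTAP peptide (50 nM final) binding to Tsg101 binding domain (10 uM final) was measured by polarization after 20 min at r.t. with compounds, in 10 mM HEPES pH 7.5 buffer with 0.15 M NaCl and 0.01% Tween 20.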
On the % scale 0 is the no-effect control and ±100 the full control effect; potency means the concentration at half of the fitted maximal effect.

Tumor susceptibility gene 101 protein (Homo sapiens), sequence (Q99816 whole entry, looked up): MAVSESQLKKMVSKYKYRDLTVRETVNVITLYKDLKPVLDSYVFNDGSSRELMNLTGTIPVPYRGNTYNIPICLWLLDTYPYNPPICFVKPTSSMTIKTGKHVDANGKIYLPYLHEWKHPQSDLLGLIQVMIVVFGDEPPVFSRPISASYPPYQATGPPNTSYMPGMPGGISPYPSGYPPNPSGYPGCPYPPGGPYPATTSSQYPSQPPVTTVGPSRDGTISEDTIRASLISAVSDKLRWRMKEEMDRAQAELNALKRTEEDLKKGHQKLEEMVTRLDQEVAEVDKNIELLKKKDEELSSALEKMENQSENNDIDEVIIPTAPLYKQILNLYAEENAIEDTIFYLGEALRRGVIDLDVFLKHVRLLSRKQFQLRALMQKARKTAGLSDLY

Potency, inactive:
CCCCN(C)C1=CC2=CC(=C(C#N)C#N)CCC2CC1 (configuration not stated)
CCN(CC)C1=CC2=CC(=C(C#N)C#N)CCC2CC1 (configuration not stated)
CC(=O)N1CCc2nc3sc(C(=O)c4ccc(F)cc4)c(N)c3c(C(F)(F)F)c2C1

Potency, active:
COc1cccc2c1C(=O)c1c(O)c3c(c(O)c1C2=O)CC(O)(C(C)=O)CC3OC1CC(N(C)C)C(O)C(C)O1 (configuration not stated) 9.19 µM
CC(=O)OCCn1c2nc(=O)[nH]c(=O)c-2nc2cc(C)c(C)cc21 0.919 µM
Cc1cc2nc3c(=O)n(Cc4ccccc4)c(=O)[nH]c3nc2cc1N 3.66 µM
Cc1cc2nc3c(=O)[nH]c(=O)[nH]c3nc2c([N+](=O)[O-])c1N 13 µM

Molecular target: Rap guanine nucleotide exchange factor 4 (Homo sapiens) (UniProt Q8WZA2)
Assay: Confirmatory qHTS for agonist of cAMP-regulated guanine nucleotide exchange factor 4 (EPAC2) (AID 1645884);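 further: nucleotide exchange releases bodipy-GDP from Rap1 and this lowers its fluorescence; nearly all actives have a fitted effect of over 65% in size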
Conditions: EPAC2 GEF activity, Rap1B-BODIPY-GDP fluorescence; series mostly up to 154 µM

Rap guanine nucleotide exchange factor 4 (Homo sapiens), sequence (Q8WZA2 whole entry, looked up): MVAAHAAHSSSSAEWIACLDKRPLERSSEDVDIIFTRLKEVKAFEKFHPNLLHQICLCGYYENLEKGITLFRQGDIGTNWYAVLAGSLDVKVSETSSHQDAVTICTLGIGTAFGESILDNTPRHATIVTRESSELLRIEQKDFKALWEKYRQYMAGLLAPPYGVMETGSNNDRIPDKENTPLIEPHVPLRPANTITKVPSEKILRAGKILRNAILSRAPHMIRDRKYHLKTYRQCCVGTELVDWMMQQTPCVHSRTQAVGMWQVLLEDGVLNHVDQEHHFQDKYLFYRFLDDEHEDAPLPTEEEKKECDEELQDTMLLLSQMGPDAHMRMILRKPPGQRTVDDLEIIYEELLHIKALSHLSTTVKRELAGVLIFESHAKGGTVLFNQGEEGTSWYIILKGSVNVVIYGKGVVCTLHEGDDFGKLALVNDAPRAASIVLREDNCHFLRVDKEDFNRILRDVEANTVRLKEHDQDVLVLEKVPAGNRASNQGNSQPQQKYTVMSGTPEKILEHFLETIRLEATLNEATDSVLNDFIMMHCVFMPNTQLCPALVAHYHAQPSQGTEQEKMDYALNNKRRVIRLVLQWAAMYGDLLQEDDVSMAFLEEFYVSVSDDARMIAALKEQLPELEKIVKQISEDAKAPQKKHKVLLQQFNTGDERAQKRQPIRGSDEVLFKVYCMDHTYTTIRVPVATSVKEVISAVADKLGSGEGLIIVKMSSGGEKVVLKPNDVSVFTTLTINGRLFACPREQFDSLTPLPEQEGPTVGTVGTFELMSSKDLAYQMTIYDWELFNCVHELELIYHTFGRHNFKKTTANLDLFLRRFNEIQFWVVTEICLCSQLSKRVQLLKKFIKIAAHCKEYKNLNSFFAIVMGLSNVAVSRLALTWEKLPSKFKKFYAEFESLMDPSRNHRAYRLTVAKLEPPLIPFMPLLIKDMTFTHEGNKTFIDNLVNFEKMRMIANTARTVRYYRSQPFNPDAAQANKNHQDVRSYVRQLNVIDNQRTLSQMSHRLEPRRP

Potency, inactive:
O=C(O)c1ccc(Nc2nc(-c3cc4ccccc4oc3=O)cs2)cc1O
CCOC(=O)c1cc(-c2ccc(/C=C3/C(=O)N(c4ccc(C(=O)O)cc4)N=C3C)o2)ccc1Cl
CC1(Cc2cc(Cl)ccc2C(F)(F)F)C(=O)Nc2c(Cl)cccc21 (configuration not stated)
COc1cc(/C=C2\SC(=Nc3ccccc3)N(CCc3c[nH]c4ccccc34)C2=O)ccc1OC(C)C(=O)O (configuration not stated)
CC(=O)N1CCc2nc3sc(C(=O)c4ccc(F)cc4)c(N)c3c(C(F)(F)F)c2C1
Brc1ccccc1Cn1c(-c2cncs2)nc2ccccc21

Potency, active:
CCCCN(C)C1=CC2=CC(=C(C#N)C#N)CCC2CC1 (configuration not stated) 126 µM
Cc1cc(C(=O)CCC(=O)N2CCN(S(=O)(=O)c3ccccc3)CC2)c(C)s1 112 µM
N#Cc1ccc(CSc2nc(N)cc(N)n2)cc1 112 µM
CCN(CC)C1=CC2=CC(=C(C#N)C#N)CCC2CC1 (configuration not stated) 112 µM
N=C1/C(=C\c2ccc(-c3cccc(C(=O)O)c3)o2)C(=O)N=C2SC=C(c3ccccc3)N12 100 µM
CC(=O)OCCn1c2nc(=O)[nH]c(=O)c-2nc2cc(C)c(C)cc21 100 µM
CN(C)/C=C1\C=C2C(=O)c3ccccc3N2C1=O 5.01 µM
CCOC(=O)c1ccc(/C=C2/C=C(c3ccccc3)N(c3ccc(Cl)c(C(=O)O)c3)C2=O)cc1 100 µM
Cc1cc2nc3c(=O)[nH]c(=O)[nH]c3nc2c([N+](=O)[O-])c1N 100 µM
Cc1cccc(C)c1NC(=O)CN1C(=O)S/C(=C\c2cccn2-c2cccc(C(=O)O)c2)C1=O 100 µM
CCOC(=O)[C@H]1[C@H]2COc3ccc(C)cc3[C@@H]2N2C(=O)c3ccc(C)cc3NC(=O)[C@@]12C 112 µM
CN(C)c1ccc(/C=C(/C(=O)c2ccc(Cl)cc2Cl)n2cncn2)cc1 112 µM
CCN(CC)CCCC(C)n1c2nc(=O)[nH]c(=O)c-2nc2cc(Cl)ccc21 (configuration not stated) 100 µM

activation, inactive:
COc1cccc2c1C(=O)c1c(O)c3c(c(O)c1C2=O)CC(O)(C(C)=O)CC3OC1CC(N(C)C)C(O)C(C)O1 (configuration not stated) 10.6% [at 17.1 µM, percent relative to cAMP agonist control]
COc1cc2cc(Oc3ccc4ccc(=O)oc4c3)c(=O)oc2cc1O 1.41% [at 17.1 µM, percent relative to cAMP agonist control]
CCOc1ccccc1CN(CCc1ccc2c(c1)OCO2)Cc1ccccn1 11.2% [at 17.1 µM, percent relative to cAMP agonist control]
Cc1cc2nc3c(=O)n(Cc4ccccc4)c(=O)[nH]c3nc2cc1N 16.2% [at 17.1 µM, percent relative to cAMP agonist control]
COc1cccc(/C=N/Nc2ccc(S(=O)(=O)Nc3ccccc3C(=O)O)cc2[N+](=O)[O-])c1O 3.64% [at 17.1 µM, percent relative to cAMP agonist control]

Molecular target: Rap guanine nucleotide exchange factor 4 (Homo sapiens) (UniProt Q8WZA2)
Assay: Confirmatory qHTS for antagonist of cAMP-regulated guanine nucleotide exchange factor 4 (EPAC2) (AID 1645885); further: nearly all actives have a fitted effect of over 25% in size
Conditions: EPAC2 Rap1B-BODIPY-GDP exchange fluorescence, biochemical; series mostly up to 12.7 µM

Potency, active:
CC1(Cc2cc(Cl)ccc2C(F)(F)F)C(=O)Nc2c(Cl)cccc21 (configuration not stated) 30.1 µM
O=C(c1cc(Cl)ccc1Cl)N1CCc2ccccc21 33.8 µM
Oc1ccc(Br)cc1CNc1cccc2cccnc12 33.8 µM
COc1ccc(O)c(C(c2c(C)[nH][nH]c2=O)c2c(C)[nH][nH]c2=O)c1 75.7 µM
COc1ccccc1Oc1nc(-c2cccnc2)nc2ccccc12 67.5 µM

Potency, inactive:
O=C(O)c1ccc(Nc2nc(-c3cc4ccccc4oc3=O)cs2)cc1O
OCc1ccc(-c2ccccc2)c(-c2ccccc2)c1
CC1CCN(c2ccc3c(c2)S(=O)(=O)c2cccc(C(=O)NC[C@@H]4CCCO4)c2C3=O)CC1
COCCn1c(-c2ccc(OC)cc2)c(-c2ccc(OC)cc2)oc1=O
CCOC(=O)c1cc(-c2ccc(/C=C3/C(=O)N(c4ccc(C(=O)O)cc4)N=C3C)o2)ccc1Cl
COc1cccc2c1C(=O)c1c(O)c3c(c(O)c1C2=O)CC(O)(C(C)=O)CC3OC1CC(N(C)C)C(O)C(C)O1 (configuration not stated)
COc1cc(/C=C2\SC(=Nc3ccccc3)N(CCc3c[nH]c4ccccc34)C2=O)ccc1OC(C)C(=O)O (configuration not stated)
COc1cc2cc(Oc3ccc4ccc(=O)oc4c3)c(=O)oc2cc1O
Cc1cc2nc3c(=O)n(Cc4ccccc4)c(=O)[nH]c3nc2cc1N
CC(=O)N1CCc2nc3sc(C(=O)c4ccc(F)cc4)c(N)c3c(C(F)(F)F)c2C1
CC1CCCN(C(=O)c2ccc(-c3ccccc3Cl)o2)C1 (configuration not stated)
COc1cccc(CNc2cccc3cccnc23)c1O
O=S(=O)(c1ccc2[nH]c3c(c2c1)CCCC3)N1CCCCC1
COc1cccc(/C=N/Nc2ccc(S(=O)(=O)Nc3ccccc3C(=O)O)cc2[N+](=O)[O-])c1O
S=C(Nc1ccc2nsnc2c1)NC1CCCCC1
COc1ccc2sc(N(Cc3cccnc3)C(=O)c3ccco3)nc2c1
Cc1cc2nc3c(=O)[nH]c(=O)[nH]c3nc2c([N+](=O)[O-])c1N
O=C(N/N=C/c1ccc(OC(=O)c2ccccc2Cl)cc1)c1cc(O)cc(O)c1
O/N=C(/c1ccc(F)cc1)C1CC1c1c(F)cccc1Cl (configuration not stated)
COc1cccc(Cn2c(=O)c3ccccc3n3nc(C)cc23)c1
COC(=O)c1ccc(COc2ccc(/C=C(\C#N)c3nc4ccccc4[nH]3)cc2OC)o1
